Source: PubChem BioAssay AID1159580 (chemical genetic matrix, 2015)
Out of some 5,500 compounds screened, about 2,000 (36%) were called active. About 18% were inconclusive and are not listed. Some of the results follow. Unmarked numbers belong to inactive results. Rule as the data show it: active = normalized growth mostly below about 0.91 (no sharp cut-off); inconclusive = no clear call, values can overlap the other calls; inactive = mostly above about 0.92.

Test: chemical genetic growth profiling, strain panel (AID 1159580);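 also: tested at 20 µM; growth read once vehicle control cultures reached saturation at 30 °C; 1 = growth at the plate median or of vehicle wells; lower values mean less growth of the strain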
Details: S. cerevisiae deletion strains, growth OD

SMILES: CC(=O)O.CC(=O)O.[Cd]
- normalized growth (locus YAL013W, strain DEP1, active compounds read low): 0.225 (active)
- normalized growth (locus YAL021C, strain ccr4, active compounds read low): 0.629 (active)
- normalized growth (locus YAL026C, strain drs2, active compounds read low): 0.436 (active)
- normalized growth (locus YAL030W, strain snc1, active compounds read low): 0.77 (active)
- normalized growth (locus YBL061C, strain skt5, active compounds read low): 0.771 (active)
- normalized growth (locus YBR009C, strain hhf1, active compounds read low): 0.606 (active)
- normalized growth (locus YBR021W, strain FUR4, active compounds read low): 0.106 (active)
- normalized growth (locus YBR023C, strain chs3, active compounds read low): 0.743 (active)
- normalized growth (locus YBR171W, strain sec66, active compounds read low): 0.786 (active)
- normalized growth (locus YBR229C, strain ROT2, active compounds read low): 0.747 (active)
- normalized growth (locus YBR231C, strain swc5, active compounds read low): 0.666 (active)
- normalized growth (locus YBR279W, strain paf1, active compounds read low): 0.635 (active)
- normalized growth (locus YCL011C, strain gbp2, active compounds read low): 0.632 (active)
- normalized growth (locus YCL016C, strain dcc1, active compounds read low): 0.754 (active)
- normalized growth (locus YCL029C, strain bik1, active compounds read low): 0.313 (active)
- normalized growth (locus YCL061C, strain MRC1, active compounds read low): 0.783 (active)
- normalized growth (locus YCL069W, strain vba3, active compounds read low): 0.762 (active)
- normalized growth (locus YCR088W, strain abp1, active compounds read low): 0.654 (active)
- normalized growth (locus YDL005C, strain med2, active compounds read low): 0.513 (active)
- normalized growth (locus YDL035C, strain GPR1, active compounds read low): 0.243 (active)
- normalized growth (locus YDL040C, strain nat1, active compounds read low): 0.589 (active)
- normalized growth (locus YDL074C, strain BRE1, active compounds read low): 0.25 (active)
- normalized growth (locus YDL101C, strain DUN1, active compounds read low): 0.177 (active)
- normalized growth (locus YDL134C, strain PPH21, active compounds read low): 0.467 (active)
- normalized growth (locus YDL185W, strain tfp1, active compounds read low): 0.482 (active)
- normalized growth (locus YDL192W, strain arf1, active compounds read low): 0.144 (active)
- normalized growth (locus YDR001C, strain nth1, active compounds read low): 0.845 (active)
- normalized growth (locus YDR069C, strain doa4, active compounds read low): 0.107 (active)
- normalized growth (locus YDR101C, strain arx1, active compounds read low): 0.319 (active)
- normalized growth (locus YDR137W, strain rgp1, active compounds read low): 0.375 (active)
- normalized growth (locus YDR150W, strain NUM1, active compounds read low): 0.175 (active)
- normalized growth (locus YDR159W, strain sac3, active compounds read low): 0.828 (active)
- normalized growth (locus YDR162C, strain NBP2, active compounds read low): 0.111 (active)
- normalized growth (locus YDR195W, strain ref2): 0.512 (active)
- normalized growth (locus YDR297W, strain sur2, active compounds read low): 0.727 (active)
- normalized growth (locus YDR318W, strain mcm21, active compounds read low): 0.264 (active)
- normalized growth (locus YDR334W, strain swr1, active compounds read low): 0.532 (active)
- normalized growth (locus YDR335W, strain msn5, active compounds read low): 0.782 (active)
- normalized growth (locus YDR388W, active compounds read low): 0.0738 (active)
- normalized growth (locus YDR392W, strain spt3, active compounds read low): 0.299 (active)
- normalized growth (locus YDR502C, strain sam2, active compounds read low): 0.464 (active)
- normalized growth (locus YEL003W, strain gim4, active compounds read low): 0.681 (active)
- normalized growth (locus YEL037C, strain rad23, active compounds read low): 0.786 (active)
- normalized growth (locus YEL061C, strain CIN8 (second series), active compounds read low): 0.866 (active)
- normalized growth (locus YEL061C, strain CIN8, active compounds read low): 0.342 (active)
- normalized growth (locus YER015W, strain faa2, active compounds read low): 0.632 (active)
- normalized growth (locus YER016W, strain bim1, active compounds read low): 0.702 (active)
- normalized growth (locus YER110C, active compounds read low): 0.499 (active)
- normalized growth (locus YER111C, strain swi4, active compounds read low): 0.872 (active)
- normalized growth (locus YER155C, strain BEM2 (second series), active compounds read low): 0.446 (active)
- normalized growth (locus YER155C, strain BEM2, active compounds read low): 0.519 (active)
- normalized growth (locus YER167W, strain BCK2, active compounds read low): 0.269 (active)
- normalized growth (locus YFR010W, strain ubp6, active compounds read low): 0.356 (active)
- normalized growth (locus YGL078C, strain dbp3, active compounds read low): 0.466 (active)
- normalized growth (locus YGL086W, strain mad1, active compounds read low): 0.256 (active)
- normalized growth (locus YGL167C, strain pmr1, active compounds read low): 0.493 (active)
- normalized growth (locus YGL173C, strain kem1, active compounds read low): 0.68 (active)
- normalized growth (locus YGL227W, strain vid30, active compounds read low): 0.901 (active)
- normalized growth (locus YGL240W, strain doc1, active compounds read low): 0.711 (active)
- normalized growth (locus YGL248W, strain PDE1, active compounds read low): 0.356 (active)
- normalized growth (locus YGL253W, strain hxk2, active compounds read low): 0.825 (active)
- normalized growth (locus YGR078C, strain PAC10, active compounds read low): 0.721 (active)
- normalized growth (locus YGR135W, strain pre9, active compounds read low): 0.565 (active)
- normalized growth (locus YGR229C, strain SMI1, active compounds read low): 0.11 (active)
- normalized growth (locus YGR252W, strain gcn5, active compounds read low): 0.253 (active)
- normalized growth (locus YHR013C, strain ard1, active compounds read low): 0.303 (active)
- normalized growth (locus YHR027C, strain rpn1, active compounds read low): 0.58 (active)
- normalized growth (locus YHR030C, strain SLT2, active compounds read low): 0.508 (active)
- normalized growth (locus YHR079C, strain IRE1 (second series), active compounds read low): 0.196 (active)
- normalized growth (locus YHR094C, strain hxt1, active compounds read low): 0.529 (active)
- normalized growth (locus YHR129C, strain ARP1, active compounds read low): 0.563 (active)
- normalized growth (locus YHR142W, strain chs7, active compounds read low): 0.761 (active)
- normalized growth (locus YHR200W, strain rpn10, active compounds read low): 0.513 (active)
- normalized growth (locus YIL066C, strain RNR3, active compounds read low): 0.27 (active)
- normalized growth (locus YIL073C, strain SPO22, active compounds read low): 0.134 (active)
- normalized growth (locus YIL125W, strain kgd1, active compounds read low): 0.356 (active)
- normalized growth (locus YIR030C, strain dcg1, active compounds read low): 0.383 (active)
- normalized growth (locus YJL092W, strain hpr5, active compounds read low): 0.744 (active)
- normalized growth (locus YJL095W, strain BCK1 (second series), active compounds read low): 0.669 (active)
- normalized growth (locus YJL095W, strain BCK1, active compounds read low): 0.266 (active)
- normalized growth (locus YJL115W, strain asf1, active compounds read low): 0.858 (active)
- normalized growth (locus YJL129C, strain trk1, active compounds read low): 1.1
- normalized growth (locus YJL134W, strain LCB3, active compounds read low): 0.643 (active)
- normalized growth (locus YJL154C, strain vps35, active compounds read low): 0.485 (active)
- normalized growth (locus YJL164C, strain tpk1, active compounds read low): 0.684 (active)
- normalized growth (locus YJL166W, strain qcr8, active compounds read low): 0.59 (active)
- normalized growth (locus YJL168C, strain set2, active compounds read low): 0.4 (active)
- normalized growth (locus YJL187C, strain SWE1 (second series), active compounds read low): 0.326 (active)
- normalized growth (locus YJL187C, strain SWE1, active compounds read low): 0.771 (active)
